# Screens: PubChem, National Center for Advancing Translational Sciences (NCATS)
# IL1B secr inh – qHTS for Inhibitors of Inflammasome Signaling: IL-1-beta AlphaLISA Primary Screen. THP-1 LPS/ATP IL-1B secretion, AlphaLISA, 16 h; stronger effect = lower value. AID 743279, 2014. activity change, % at 57.5 µM. 360,000 compounds, 4.7% hits; in the data active = activity change below about -50%; inconclusive = mostly about -30% to -49%
#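 THP-1 cells pretreated 1 hr with compounds (up to 57.5 uM final), then stimulated with LPS (250 ng/mL final) plus ATP (1.25 mM final); secreted IL-1B measured by AlphaLISA after 16 hr, decreased signal indicating inhibition.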
# DT40 TDP1 no CPT – qHTS for Inhibitors of human tyrosyl-DNA phosphodiesterase 1 (TDP1): qHTS in cells in absence of CPT | AID 686978, 2013 | DT40 Tdp1-/- hTDP1 cells, no CPT, ATP luminescence, 48 h | 420,000 compounds, 15% hits | Potency, µM (doses to about 46.2 µM), inactives show at the highest dose activity change, negative = growth inhibition, actives largely listed as inhibitors; note: potency is the fitted concentration of half-maximal effect; nearly all actives have a fitted effect of over 55% in size
#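 Seeded 400 DT40-hTDP1 cells/well (vehicle DMSO, no 20 nM CPT); pinned compounds; ≥48 hr at 37 °C; CellTiter-Glo luminescence as viability measure.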
# HT1080 IDH1KD tx – qHTS for induction of synthetic lethality in tumor cells producing 2HG: qHTS for the HT-1080-IDH1KD cell line; AID 686971, 2013; Potency, µM (series often up to 46.1 µM), for the others: at the highest dose activity, negative = toxicity, actives largely listed as cytotoxic; 360,000 compounds, 2% hits; HT-1080 IDH1 knockdown viability, ATP luminescence, 48 h;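 note: potency is the fitted concentration of half-maximal effect; 0% = DMSO wells and -100% = cell-free medium wells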
#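 Assay cells: HT-1080 with IDH1 knockdown, 750 per well, RPMI/5% FBS. Exposure: 48 h at 37 °C following 2 h pre-incubation. Read: CellTiter-Glo luminescence; fitted concentration-response, curve class assigned.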
# DT40 TDP1 CPT – qHTS for Inhibitors of human tyrosyl-DNA phosphodiesterase 1 (TDP1): qHTS in cells in presence of CPT; chicken DT40 Tdp1-/-;hTDP1 cells + 20 nM CPT, ATP luminescence, 48 h; Potency, µM (highest dose often 46.2 µM), for inactives: at the highest dose activity change, negative = growth inhibition, actives largely listed as inhibitors; 420,000 compounds, 12% hits; AID 686979, 2013; note: potency is the fitted concentration of half-maximal effect; nearly all actives have a fitted effect of over 55% in size
#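 Chicken DT40 Tdp1-/- cells complemented with human TDP1, 400 cells/well, exposed to compounds plus 20 nM camptothecin for at least 48 h at 37 C; viability read as ATP content by CellTiter-Glo luminescence.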
# HT1080NT lethal – qHTS for induction of synthetic lethality in tumor cells producing 2HG: qHTS for the HT-1080-NT fibrosarcoma cell line; HT-1080-NT fibrosarcoma viability, CellTiter-Glo ATP luminescence, 48 h; Potency, µM (top dose mostly 46.1 µM), without a hit: top-dose activity, negative = less viability, usual class: cytotoxic; 360,000 compounds, 1.6% hits; AID 686970, 2013;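 note: NT is the 2HG producing partner of a matched IDH1 knockdown line; potency is the fitted concentration of half-maximal effect; 0% = DMSO-treated cells and -100% = media-only wells without cells; nearly all actives have a fitted effect of over 55% in size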
#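 750 cells/well, RPMI + 5% FBS; 2 h settle, compound pin-transfer, 48 h at 37 degrees C. CellTiter-Glo 10 min RT, luminescence. Normalized to DMSO and media-only wells.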
# The depositor's hits bear a star; ? = inconclusive; nt = no result given; [ ] = remark or other dose. Hits are enriched below; roughly 19% of the tested compounds scored in any of these assays. Unless noted, calls come from the whole dose curve; as a rule, active = well fitted curve in the direction sought with a large enough effect; inconclusive = small, poorly fitted or top-dose-only effect, or another doubt; inactive = no such curve, though single readings can be large; an effect the other way counts as inactive or inconclusive. Unless noted, % is set by controls: 0 for no effect and ±100 for the full control effect.
SMILES,IL1B secr inh,DT40 TDP1 no CPT,HT1080 IDH1KD tx,DT40 TDP1 CPT,HT1080NT lethal
COc1ccccc1C(=O)C1CCCN(C(=O)CCc2ccccn2)C1 (centres undefined),40.5,?,1.3%,-15.5%,6.2%
Cc1ccc(SC[C@H](C)CN2CC[C@H](O)CCC2=O)cc1,nt,-4.4%,nt,-13.5%,nt
C/C(CC(=O)Nc1c(C)cc(C)cc1C)=N\NC(=O)c1cnccn1,9.2,-0.4%,15.6%,5.9%,4.9%
Cc1ccc(C(=O)/C=C/c2cn(CC(O)CN3CCOCC3)c3ccccc23)cc1 (centres undefined),-82.0*,?,?,?,?
Cc1cc(C(=O)Nc2c(C)nn(Cc3c(Cl)cccc3Cl)c2C)no1,30.6,-21.1%,?,-1.1%,?
CCCN(CC(=O)Nc1ccccc1OC)C(=O)c1nc2nc(C)ccn2n1,2.9,6.2%,21.8%,2.9%,-3.0%
CCC1=NC(c2ccccc2OC)N(O)C1(C)C (centres undefined),-5.9,-12.4%,1.2%,-15.9%,3.3%[9.24 µM]
CCC(C)c1ccc(S(=O)(=O)N2CCN(C(C)C(=O)NC3CCCC3)CC2)cc1 (centres undefined),-10.1,?,-6.1%,14.6µM*,-1.1%
Brc1ccc(OCCN2CCOCC2)cc1,-2.2,-0.1%,21.4%,-2.5%,26.8%
COc1ccc(C(C)(C)C)cc1NC(=O)CCc1c(C)noc1C,19.0,-29.0%,-20.8%,?,-3.5%
COc1ccc(C(=O)c2c(-c3ccc(OC)cc3)oc3ccc(-c4cc(OC)c(OC)c(OC)c4)cc23)cc1,-11.5,9.2µM*,3.8%,7.31µM*,8.5%
COc1ccc(OC)c(-c2noc(CSc3nnc(-c4ccccc4)n3-c3ccccc3)n2)c1,nt,5.17µM*,nt,14.6µM*,nt
C=CCn1c(-c2cc(-c3ccccc3)sc2N)n[nH]c1=S,13.1,?,16.4%,10.9%,9.7%
C[C@H]1[C@H]2CC[C@H]3[C@@H]4CC=C5C[C@@H](N(C)C)CC[C@]5(C)[C@H]4CC[C@]23CN1C,nt,?,nt,-4.4%,nt
O=C(CSc1ccccn1)N1CCc2ccccc21,-16.9,-4.3%,11.6%,0.9%,21.5%
CCOc1ccc(OCC)c(NC(=O)CN2CCN(C(=O)c3ccco3)CC2)c1,-17.1,?,0.3%,?,3.3%
CC1(C)C2CCC1(C)C(SC(=N)N)C2 (centres undefined),-82.4*,?,-13.1%,20.6µM*,-6.1%
Cc1c(Cl)cccc1NC(=O)C(C)n1c(=O)cc(C)c2c(C)nn(-c3ccccc3)c21 (centres undefined),nt,-4.3%,nt,?,nt
O=[N+]([O-])c1ccc2ncnc(N3CCN(Cc4ccc5c(c4)OCO5)CC3)c2c1,26.9,9.2µM*,-15.0%,13µM*,-17.3%
O=C(/C=C/c1ccccc1)NNC(=O)c1cccc(Cl)c1,-4.2,-17.8%,6.7%,3.5%,13.1%
CCn1c(SCC(=O)N/N=C/c2ccc(OC)c(OC)c2)nc2ccccc21,6.5,?,2.2%,?,7.0%
C=CCNC(=O)/C(C#N)=C/c1c(N2CCN(c3ccccc3)CC2)nc2c(C)cccn2c1=O,55.4,?,12.8%,5.9%,0.2%
CC(C)N(C(=O)c1cc2c(Cl)nc3ccccc3c2s1)C1CCCCC1,nt,-16.5%,nt,11.3%,nt
S=C(NCCc1ccccc1)Nc1c(Cl)cccc1Cl,-63.7*,23.1µM*,-4.2%,?,-0.5%
Cc1c(NC(=O)/C(C#N)=C/c2ccc(-c3cccc(Cl)c3)o2)c(=O)n(-c2ccccc2)n1C,-11.8,20.6µM*,-20.9%,?,-29.5%
SMILES,IL1B secr inh,DT40 TDP1 no CPT,HT1080 IDH1KD tx,DT40 TDP1 CPT,HT1080NT lethal
COc1ccc(OC)c(Cc2nnc(CCC(=O)N3CCN(C4CCCC4)CC3)o2)c1,13.8,-12.8%,?,10.7%,9.4%
Cc1nc2ccccc2n1CC(O)COc1ccccc1Cl (centres undefined),-8.4,9.2µM*,-12.2%,18.4µM*,-12.8%
O=C(O)c1ccc(N=Nc2c(O)ccc3ncccc23)cc1,18.8,2.91µM*,23.1µM*,4.11µM*,?
COc1ccc(C2=C(N3CCN(c4cccc(C)c4C)CC3)c3ccccc3C2=O)cc1,nt,?,nt,16.4µM*,nt
Cc1ccc(Cl)cc1-n1ncc2c(Nc3cccc(C)c3C)ncnc21,nt,16.4µM*,nt,16.4µM*,nt
CC(C)CC(=O)Nc1ccc2nc(SCC(=O)N3CCCC3)sc2c1,nt,23.1µM*,nt,23.1µM*,nt
COc1ccc(CN([C@H](CO)CC(C)C)S(=O)(=O)N(Cc2ccccc2)[C@H](CO)CC(C)C)cc1,-87.6*,23.1µM*,6.51µM*,?,16.4µM*
COc1cccc(S(=O)(=O)N(C)C[C@H]2Oc3cc(Br)ccc3S(=O)(=O)N([C@@H](C)CO)C[C@H]2C)c1,-23.0,14.6µM*,-8.9%,20.6µM*,-8.8%
CCOC(=O)c1sc(C)c(C(=O)NCC(C)(C)CN(C)C)c1N,6.7,-0.6%,12.8%,-3.8%,12.9%
CN(C)c1nc(OCCNC(=O)Nc2ccccc2)nc(N2CCOCC2)n1,-9.5,-78.0%,-5.5%,23.1µM*,-5.6%
COc1ccc(NC2CCCN(Cc3cccc4cnccc34)C2)cc1OC (centres undefined),13.2,20.6µM*,-1.7%,?,-5.7%
COc1cc(OC)c2c(-c3ccccc3)cc(=O)oc2c1C(CCN1CCOCC1)c1ccc2c(c1)OCO2 (centres undefined),-14.7,?,?,14.6µM*,23.1µM*
CS(=O)(=O)Nc1cccc(NC(=O)c2cccc3c(-c4cccnc4)coc23)c1,-7.8,16.4µM*,-15.4%,11.6µM*,-10.9%
CC(C)COP(=O)(OCC(C)C)C(Nc1ccccc1)c1ccc(F)cc1 (centres undefined),?,?,-25.3%,?,?
